# Screens as filed in PubChem.
# EBNA-1 inh = blocks EBNA-1 binding to DNA; EBNA-1 DNA binding, fluorescence polarization; hit rate 0.34% among 300,000; inhibition, % at 14.8 µM; AID 1950; in the data active = inhibition above about 28%
# ZTA counter = ZTA (EBV) inhibition in EBNA-1 counter-screen; ZTA-DNA binding, fluorescence polarization; inhibition, % at 11 µM; hit rate 0.15% among 320,000; P03206; in the data active = inhibition above about 33%
# pPAFAH FP inh = inhibitors of human plasma PAF acetylhydrolase (pPAFAH). recombinant pPAFAH, FP-rhodamine probe fluorescence polarization. inhibition, % at 3.39 µM. Q13093. hit rate 1.5% among 330,000;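 active = inhibition above the mean inhibition across the screen plus 3 SD, cut at about 25% in these data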;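 also: inhibitors block binding of the rhodamine activity-based probe so polarization drops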
# PAFAH1B2 FP inh = blocks human PAF acetylhydrolase 1b catalytic subunit 2 | P68402 | hit rate 1.2% among 340,000 | AID 492953 | inhibition, % at 3.39 µM | recombinant PAFAH1B2, FP-rhodamine activity probe, fluorescence polarization;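 active = inhibition above the mean of all tested compounds plus 3 SD, cut at about 24% in these data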
# Target sequence (P68402 whole entry, looked up): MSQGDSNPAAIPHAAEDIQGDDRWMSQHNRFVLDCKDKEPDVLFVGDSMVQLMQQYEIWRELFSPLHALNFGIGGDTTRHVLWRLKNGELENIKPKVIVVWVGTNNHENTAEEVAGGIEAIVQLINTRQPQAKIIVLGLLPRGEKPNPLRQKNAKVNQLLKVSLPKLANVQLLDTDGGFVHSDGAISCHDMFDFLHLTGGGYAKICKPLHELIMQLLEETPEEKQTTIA
# PAFAH1B3 inh = blocks human PAF acetylhydrolase 1B catalytic subunit 3 | Q15102 | recombinant PAFAH1B3, FP-rhodamine probe, fluorescence polarization | hit rate 0.28% among 340,000 | inhibition, % at 3.39 µM;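 active = inhibition above the screen-wide average of all tested compounds plus 3 SD, cut at about 25% in these data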
# Target sequence (Q15102 whole entry, looked up): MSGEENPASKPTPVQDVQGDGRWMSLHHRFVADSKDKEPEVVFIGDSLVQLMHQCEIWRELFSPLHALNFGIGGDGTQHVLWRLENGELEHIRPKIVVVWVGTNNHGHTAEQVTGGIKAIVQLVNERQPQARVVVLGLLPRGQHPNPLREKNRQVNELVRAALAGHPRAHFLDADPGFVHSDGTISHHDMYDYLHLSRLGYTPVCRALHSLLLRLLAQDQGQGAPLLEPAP
# PAFAH2 inh = inhibitors of human PAFAH2; Q99487; recombinant PAFAH2, FP-rhodamine activity probe, fluorescence polarization; inhibition, % at 3.39 µM; hit rate 0.99% among 340,000; AID 492956;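 active = inhibition above the mean over all tested compounds plus 3 SD, cut at about 30% in these data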;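 also: inhibitors block probe labeling of enzyme so polarization drops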
# PAFAH2 FP conf = confirmation of human PAFAH2 inhibitors. shares compounds with PAFAH2 inh. recombinant PAFAH2, FP-rhodamine activity probe, fluorescence polarization. inhibition, % at 3.39 µM. hit rate 65% among 2,300. AID 493030;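 active = mean inhibition over three repeats above a set limit taken from the earlier primary screen, cut at about 30% in these data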;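 also: inhibitor blocks binding of rhodamine activity probe so polarization falls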
# Hits are given with their value; - = inactive; . = no result shown. An excerpt weighted towards active compounds, which were near 2.9% of everything screened.
SMILES,EBNA-1 inh,ZTA counter,pPAFAH FP inh,PAFAH1B2 FP inh,PAFAH1B3 inh,PAFAH2 inh,PAFAH2 FP conf
Cc1cc(C(=O)CSc2nnnn2-c2ccc(Cl)cc2)c(C)n1CC1CCCO1 (centres undefined),-,-,-,-,-,-,.
O=C(COC(=O)c1ccc(Cl)nc1)Nc1cc(S(=O)(=O)N2CCCCC2)ccc1Cl,-,-,-,-,-,38,-
CSc1ccc(/C=C/C(=O)c2c(O)cc(C)oc2=O)cc1,-,-,-,-,-,-,.
CN(C)S(=O)(=O)c1ccc(Cl)c(NC(=O)COC(=O)c2ccc3c(c2)NC(=O)CS3)c1,-,-,-,-,-,48,40
CCCNC(=O)C1CCC(CNS(=O)(=O)c2ccc3c(c2)N(C(C)=O)CCO3)CC1 (centres undefined),-,-,-,-,-,-,.
COc1cccc2cc(C(C)N(CCCN3CCOCC3)C(=S)Nc3ccc(C)c(C)c3)oc12 (centres undefined),-,-,-,-,-,-,.
COc1cccc(C(=O)OCC(=O)NCCNC(=O)COC(=O)c2cccc(OC)c2OC)c1OC,-,-,-,-,-,-,.
O=C(Cn1nc2ccccc2n1)N/N=C/c1cc(Cl)cc([N+](=O)[O-])c1O,.,.,.,-,-,30,-
COc1cccc(C(=O)OCC(=O)c2ccc(Br)s2)c1OC,.,-,-,-,-,62,52
COc1ccc(NC(=O)COC(=O)c2ccc(-n3cnnn3)cc2)cc1Cl,-,-,-,-,-,35,-
Cc1ccc(C(=O)OCC(=O)NCc2cccs2)c(C)c1,-,-,-,-,-,32,-
O=C(COC(=O)c1c[nH]c(=O)[nH]c1=O)Nc1cccc([N+](=O)[O-])c1,.,-,-,-,-,31,-
CCOc1ncccc1C(=O)OCC(=O)Nc1cc(S(=O)(=O)N(CC)CC)ccc1C,-,-,-,-,-,65,49
Clc1ccccc1Nc1ncnc2c1nnn2Cc1ccccc1,-,-,-,-,-,-,.
CN1CCN(C(=O)CCCN2C(=O)/C(=C/c3ccccc3)SC2=S)CC1,-,-,-,-,-,-,.
Cc1c2cnn(CC(=O)NCCN3CCOCC3)c(=O)c2c(C)n1Cc1ccccc1F,.,.,.,-,-,-,.
OC(c1nc2ccccc2[nH]1)C(O)c1nc2ccccc2[nH]1 (centres undefined),-,-,-,-,-,-,.
COc1ccc(C(=O)OCC(=O)NCc2cccs2)c(OC)c1OC,.,.,-,-,-,72,65
CC1=NN(c2ccccc2)C(=O)/C1=C\c1ccc(Br)s1,-,-,-,-,-,33,-
O=C(c1ccccc1F)N1CCN(S(=O)(=O)c2ccc(S(=O)(=O)N3CCCCC3)cc2)CC1,-,-,-,-,-,-,.
CC(=O)Nc1ccc(C(=O)OCC(=O)NC(=O)NC(C)(C)C)cc1,-,-,-,-,-,41,31
COc1cccc(C2C(C(=O)c3cc4ccccc4o3)=C(O)C(=O)N2c2cc(C)on2)c1OC (centres undefined),-,-,-,-,-,36,-
CCc1ccc(NC(=O)CNC(=O)[C@@H]2Cc3ccccc3CN2C(=O)OC(C)(C)C)cc1,-,-,-,-,-,-,.
COc1ccccc1OCc1ccc(C(=O)N2CCCCC2)o1,-,-,-,-,-,-,.
O=C(COC(=O)c1n[nH]c2ccccc12)Nc1ccccc1F,.,.,-,-,-,44,43
SMILES,EBNA-1 inh,ZTA counter,pPAFAH FP inh,PAFAH1B2 FP inh,PAFAH1B3 inh,PAFAH2 inh,PAFAH2 FP conf
CCC(CC)C(=O)OCC(=O)Nc1cccc([N+](=O)[O-])c1,-,-,-,-,-,36,-
Cc1ccc(S(=O)(=O)N(C)C)cc1NC(=O)COC(=O)C1CC1,-,-,-,-,-,43,34
O=C(OCC(=O)C12CC3CC(CC(C3)C1)C2)c1ccc(CO)cc1,.,-,-,-,-,80,83
CCOC(=O)c1sc(NC(=O)c2ccc(Cl)s2)cc1C,-,-,-,-,-,-,.
CCN(CC)S(=O)(=O)c1cc(C(=O)OCC(=O)NC(=O)c2cccn2C)ccc1C,-,-,-,-,-,62,50
COc1ccccc1/C=N/OC(=O)c1ccc(C)cc1,-,-,-,-,-,87,75
CCOC(=O)c1nnn(-c2nonc2-n2cccc2)c1CCl,-,-,-,-,-,31,44
Cc1cc(C)cc(C(=O)OCC(=O)NC2CCCC2)c1,-,-,-,-,-,43,-
O=C(COc1ccc([N+](=O)[O-])cc1)NCc1ccncc1,-,-,-,.,.,.,.
C/C(=C\c1ccccc1)CN1CCN(C(C)C)C(CCO)C1 (centres undefined),-,-,-,-,-,-,.
C/C(=N/NS(=O)(=O)c1ccc(C)cc1)c1cccc(NC(=O)c2cccc(Cl)c2)c1,-,-,-,-,-,-,.
CCc1ccc(S(=O)(=O)Nc2ccc(O)c3c(=O)cc(-c4ccccc4Cl)oc23)cc1,-,-,-,-,-,-,.
CC(=O)Nc1ccc(S(=O)(=O)N2CCN(CC3CC4C=CC3C4)CC2)cc1 (centres undefined),-,-,-,-,-,-,.
Cc1cccc(NC(=O)COC(=O)c2n[nH]c3ccccc23)c1C,.,-,-,-,-,59,46
COCc1nc(-c2ccc(-c3ccc(OC)cc3)nc2OC)no1,-,-,-,-,-,-,.
Cc1nnc(-c2ccc(N3CCCCCC3)c([N+](=O)[O-])c2)o1,-,-,-,-,-,-,.
Cc1c(NS(=O)(=O)c2cccc(C(=O)OCC(=O)c3ccc(Cl)cc3)c2)c(=O)n(-c2ccccc2)n1C,.,.,.,-,-,30,-
CCOc1ccc(N2C=Nc3ccc(OCC)cc3C2)cc1,-,-,-,-,-,-,.
O=C(COC(=O)c1ccc(OC(F)F)cc1)NCCC1=CCCCC1,.,-,-,-,-,41,-
CCOc1ccc(C(=O)NCC(=O)OCc2nnc(-c3ccccc3)o2)cc1OCC,.,-,-,-,-,60,53
Cc1ccccc1NC(=S)N(Cc1cccnc1)Cc1ccccc1Cl,-,-,-,-,-,-,.
Cc1ccc(C(=O)CN(C(=O)c2ccc(Cl)c(Cl)c2)N2C(=O)C3CCCCC3C2=O)cc1 (centres undefined),-,-,-,-,-,35,35
COc1ccc(CNc2cc(C)ccn2)cc1,-,-,-,-,-,-,.
COc1ccc(CNCc2cccc(Oc3ccccc3)c2)cc1,-,-,-,-,-,-,.
S=c1[nH]nc(Cn2cnc3ccccc32)n1-c1ccccc1,-,-,-,-,-,-,.
Cc1cccc(/C(N)=N/OC(=O)c2ccc3c(c2)OCO3)c1,-,-,-,-,-,42,36
CCOc1ccc(C(=O)OCc2nnc(-c3cccs3)o2)cc1OC,-,-,-,-,-,85,79
O=C(COC(=O)CCCN1C(=O)c2cccc3cccc(c23)C1=O)Nc1cccc(C(F)(F)F)c1,-,-,-,-,-,36,33
O=C(COC(=O)c1cccc(-n2cnnn2)c1)Nc1c(Cl)cccc1C(F)(F)F,-,-,-,-,-,42,-
